Laboratory results taken from the supplement of paper PMC3334620.
Over roughly 33,000 sequences, “E-score (-0.5 to 0.5)” has its median near -0.021; the highest 2% begin near 0.32. Only a selection was taken, and the highest values are over-represented in it overall.

target: T1, Zap1 (UniProt P47043); assay: PBM E-score (8-mer binding enrichment) (E-score (-0.5 to 0.5)); higher = stronger / more preferred TF binding; conditions: protein concentration: 200 nM; construct: GST-full length
T1 sequence: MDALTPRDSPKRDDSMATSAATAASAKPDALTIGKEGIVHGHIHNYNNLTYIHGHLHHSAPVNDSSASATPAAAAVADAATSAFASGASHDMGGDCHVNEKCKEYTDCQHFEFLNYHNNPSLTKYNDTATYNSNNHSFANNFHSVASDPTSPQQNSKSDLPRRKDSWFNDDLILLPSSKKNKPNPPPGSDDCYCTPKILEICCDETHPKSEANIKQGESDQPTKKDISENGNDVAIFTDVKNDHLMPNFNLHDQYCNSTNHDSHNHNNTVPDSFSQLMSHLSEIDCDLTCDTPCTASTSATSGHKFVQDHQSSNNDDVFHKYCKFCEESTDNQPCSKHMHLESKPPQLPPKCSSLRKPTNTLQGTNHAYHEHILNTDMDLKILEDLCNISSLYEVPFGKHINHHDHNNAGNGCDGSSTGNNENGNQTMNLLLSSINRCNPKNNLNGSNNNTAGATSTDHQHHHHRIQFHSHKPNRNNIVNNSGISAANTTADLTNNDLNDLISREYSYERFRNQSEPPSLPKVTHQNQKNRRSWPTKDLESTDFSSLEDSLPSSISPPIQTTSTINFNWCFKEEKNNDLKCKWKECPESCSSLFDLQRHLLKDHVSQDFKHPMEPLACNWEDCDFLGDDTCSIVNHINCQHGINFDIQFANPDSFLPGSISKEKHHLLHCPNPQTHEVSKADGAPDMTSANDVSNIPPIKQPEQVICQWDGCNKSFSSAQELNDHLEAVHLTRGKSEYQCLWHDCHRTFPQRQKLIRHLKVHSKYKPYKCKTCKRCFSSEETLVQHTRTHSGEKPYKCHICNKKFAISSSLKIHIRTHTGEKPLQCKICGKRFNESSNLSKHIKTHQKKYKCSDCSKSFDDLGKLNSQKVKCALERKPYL
Method: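 Universal 'all 10-mer' protein binding microarrays (Agilent AMADID 015681) probed with GST-tagged S. cerevisiae TFs (full-length or DBD) made by in vitro transcription/translation (PURExpress), about 100-200 nM. Bound TF was detected with fluorescent anti-GST. Each ungapped 8-mer (which stands for itself and its reverse complement) is scored by the PBM enrichment score (E-score), a modified Wilcoxon-Mann-Whitney statistic from -0.5 to +0.5, computed with the Universal PBM Analysis Suite. Scale: above 0.35 generally sequence-specific binding.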

Row | Sequence | PBM E-score
1 | CTAGGGTC | 0.309
2 | ACCTAGGT | 0.26
3 | CGACAACA | 0.0946
4 | TCAAAAAA | 0.202
5 | CACCAGTG | -0.0732
6 | CGAGGGGC | 0.0476
7 | AGGCTAAC | -0.0255
8 | TCTCTTCA | -0.139
9 | CCCCTTCA | -0.105
10 | CTCAACCA | 0.00637
11 | TATTAGAA | 0.159
12 | CCACCCAC | 0.263
13 | AGTGCAAC | 0.0909
14 | CCCTCGAG | 0.159
15 | AGGTTAAG | 0.383
16 | CGGGTTGC | 0.18
17 | GCTTCAGA | -0.167
18 | ACCCTGAC | 0.335
19 | TATGTGGA | -0.0214
20 | CCACAAGG | 0.33
21 | ATGACCGA | 0.0244
22 | ACAGTAGG | -0.209

Row | Sequence | PBM E-score
23 | CGGGTATC | 0.252
24 | CCCCGCGC | -0.138
25 | GTAGGGAA | -0.112
26 | TACCTTCA | 0.255
27 | CGAGGTCA | 0.357
28 | GAACCTAA | 0.194
29 | ACAGAGTA | -0.0251
30 | AGTAACAA | 0.161
31 | CACCTCGG | 0.0517
32 | TAAGGGCA | -0.0345
33 | ATAGGTTG | 0.16
34 | ACCCTGTG | 0.367
35 | GGTTAACC | 0.427
36 | CCATACCC | 0.29
37 | CACCTAAA | 0.191
38 | TAACCAAA | 0.386
39 | AGGGTTCA | 0.146
40 | ATCGACCG | -0.132
41 | ACATACCG | -0.00488
42 | ATGGTAAC | 0.392
43 | GGACCCTA | 0.159
44 | ATCTGGAA | -0.00838

Row | Sequence | PBM E-score
45 | ATAGGTAA | 0.323
46 | CTCGCGAC | 0.0966
47 | ACCCATTG | 0.166
48 | GATGGGCC | -0.145
49 | ACACTCAA | 0.139
50 | CCCCTTAG | 0.107
51 | GTGATAAC | 0.251
52 | ATGGTTAA | 0.357
53 | AAGTAACC | 0.393
54 | CCTAACTA | 0.135
55 | CGGTACTA | 0.0114
56 | GATAACGC | -0.11
57 | CAAGGTAA | 0.191
58 | CACTACCC | 0.367
59 | TACCGTGA | 0.247
60 | ATTCTCTC | -0.0801
61 | GGGTCACC | 0.438
62 | CGTTAGTA | 0.0365
63 | GGTACTCA | 0.329
64 | ACCCTGAG | 0.378
65 | AAACCCAT | 0.253
66 | CTATAATC | -0.017

Row | Sequence | PBM E-score
67 | GACCCGGA | 0.118
68 | GATACCAC | 0.183
69 | AACCTCAA | 0.263
70 | ACCCTCCA | 0.341
71 | CATGACCC | 0.38
72 | GCCCTATA | -0.144
73 | ACAAACCC | 0.0973
74 | CAGGTTTC | 0.198
75 | CTGGTTTC | 0.124
76 | CCGTTACA | 0.061
77 | AGTTGCGA | 0.16
78 | CAGGGGAG | -0.0274
79 | GTGTTGAA | -0.0764
80 | CTTTTAAC | 0.0885
81 | CTATGAGC | -0.127
82 | TACCTCCA | 0.303
83 | ACCTCGAG | 0.349
84 | AATGACCG | 0.216
85 | AGAAGGTA | 0.286
86 | CCAAGCCA | -0.122
87 | GTCCCCCA | -0.185
